Structures are written as SMILES. Hit rate of the full screen: of about 310,000 compounds, about 2,200 (0.71%) showed an effect of 50% or more. The effect is printed as a negative number. The sample holds strong results, similar compounds and a random draw of the others, so the mix is not that of the screen.

For this assay, the target named is human ether-à-go-go-related gene (hERG) potassium channel (human, UniProt Q12809). Description: primary screen, population patch clamp on CHO cells stably expressing hERG; higher = less effect of the substance.
human ether-à-go-go-related gene (hERG) potassium channel, sequence (Q12809 whole entry, looked up): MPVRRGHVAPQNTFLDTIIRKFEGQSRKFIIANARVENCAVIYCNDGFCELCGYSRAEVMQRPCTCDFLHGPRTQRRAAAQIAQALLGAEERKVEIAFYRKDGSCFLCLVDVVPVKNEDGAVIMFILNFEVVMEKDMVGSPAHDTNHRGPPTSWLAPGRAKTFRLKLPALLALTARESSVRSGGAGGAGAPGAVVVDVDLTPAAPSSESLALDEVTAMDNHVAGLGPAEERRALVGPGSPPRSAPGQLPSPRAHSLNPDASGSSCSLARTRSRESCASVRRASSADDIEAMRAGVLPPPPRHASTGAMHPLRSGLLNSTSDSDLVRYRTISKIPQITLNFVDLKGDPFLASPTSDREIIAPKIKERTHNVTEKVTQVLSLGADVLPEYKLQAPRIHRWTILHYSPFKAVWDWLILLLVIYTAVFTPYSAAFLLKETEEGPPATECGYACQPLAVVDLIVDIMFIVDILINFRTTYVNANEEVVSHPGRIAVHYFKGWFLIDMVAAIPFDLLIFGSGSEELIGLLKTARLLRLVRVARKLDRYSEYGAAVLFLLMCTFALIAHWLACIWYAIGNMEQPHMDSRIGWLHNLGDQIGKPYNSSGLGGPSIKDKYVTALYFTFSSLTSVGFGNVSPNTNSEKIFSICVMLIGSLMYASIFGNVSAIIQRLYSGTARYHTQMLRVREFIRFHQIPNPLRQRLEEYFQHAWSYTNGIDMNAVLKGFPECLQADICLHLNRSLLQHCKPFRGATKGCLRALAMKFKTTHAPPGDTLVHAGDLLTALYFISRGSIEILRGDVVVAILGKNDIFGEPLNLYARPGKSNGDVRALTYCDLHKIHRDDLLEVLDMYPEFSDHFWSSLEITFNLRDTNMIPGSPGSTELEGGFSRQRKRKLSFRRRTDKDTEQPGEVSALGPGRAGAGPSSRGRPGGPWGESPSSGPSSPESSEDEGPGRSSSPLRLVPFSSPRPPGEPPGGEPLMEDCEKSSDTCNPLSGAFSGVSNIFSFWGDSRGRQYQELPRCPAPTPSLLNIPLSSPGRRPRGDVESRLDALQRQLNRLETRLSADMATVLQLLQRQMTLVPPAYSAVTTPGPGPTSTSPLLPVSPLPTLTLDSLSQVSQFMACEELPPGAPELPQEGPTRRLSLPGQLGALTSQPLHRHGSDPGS
As to `Cc1c(CCOC(=O)c2ccc([N+](=O)[O-])cc2)sc[n+]1CC(=O)c1ccccc1.[Br-]`, the “hERG current change (%, negative = inhibition) at 1uM” value turned out to be -6.66%.

With `C[n+]1c2n(c3ccccc31)N=C(c1ccc(Br)cc1)CS2.[Br-]`, the “hERG current change (%, negative = inhibition) at 1uM” value was -53.1%.

For `Cl.O=C(CCN1CCN(C/C=C/c2ccccc2)CC1)Nc1ccccc1Cl`, the “hERG current change (%, negative = inhibition) at 1uM” value was -47.6%.

With `CCOC(=O)CN(C(=O)c1snc(C(N)=O)c1N)C(C(=O)NCCC(C)C)c1ccc(F)cc1` (stereo not drawn), the “hERG current change (%, negative = inhibition) at 1uM” value was 7.34%.

Turning to `O=C(O)C1Nc2ccc(C(F)(F)F)cc2C2OCCC12` (stereo not drawn), the “hERG current change (%, negative = inhibition) at 1uM” value is 10.7%.

Consider `O=C(O)c1ccccc1NS(=O)(=O)c1ccccc1C(F)(F)F`, for which the “hERG current change (%, negative = inhibition) at 1uM” value is 5.14%.

Consider `CSc1nc(NCC(C)C)c2c3c(sc2n1)CN(C)CC3`, for which the “hERG current change (%, negative = inhibition) at 1uM” value is listed as -9.92%.

For the molecule `CCCCCn1c(CN2CCN(Cc3ccccc3)CC2)nc2c1c(=O)[nH]c(=O)n2C`, the “hERG current change (%, negative = inhibition) at 1uM” value is on record as -72.5%.

For `CC(OC(=O)c1ccccc1NCCO)C(=O)Nc1ccc(S(=O)(=O)N2CCOCC2)cc1` (stereo not drawn), the “hERG current change (%, negative = inhibition) at 1uM” value was 11.6%.

On to `O=C1CC(N2CCC(n3c(=O)[nH]c4ccccc43)CC2)C(=O)N1c1ccc(F)cc1` (stereo not drawn), for which the “hERG current change (%, negative = inhibition) at 1uM” value is recorded as 7.15%.

`COc1ccc(CNC(=O)C2(CC3CC(c4ccccc4)=NO3)CCN(C(=O)C3(C)CC3)CC2)cc1` (stereo not drawn): the “hERG current change (%, negative = inhibition) at 1uM” value is reported as -37.1%.

In the case of `OCCC1CN(Cc2cccn2-c2ncccn2)CCN1Cc1ccccc1` (stereo not drawn), the “hERG current change (%, negative = inhibition) at 1uM” value is -33.4%.

For the molecule `N=c1c2c(ncn1Cc1ccco1)Oc1cc(O)ccc1C2c1ccccc1` (stereo not drawn), the “hERG current change (%, negative = inhibition) at 1uM” value is on record as -69.5%.

As to `O=[N+]([O-])c1cc(NS(=O)(=O)c2ccc(Cl)nc2)ccc1Cl`, the “hERG current change (%, negative = inhibition) at 1uM” value amounted to -0.66%.

On to `O=C(COC(=O)c1ccco1)NCC1CCCO1` (stereo not drawn), for which the “hERG current change (%, negative = inhibition) at 1uM” value turned out to be -0.29%.

Turning to `COc1cccc(CN2CCC(N(CCc3ccccc3)Cc3ccccc3)CC2)c1OC.O=C(O)C(=O)O`, the “hERG current change (%, negative = inhibition) at 1uM” value is reported as 0.877%.

Turning to `COc1ccc(N2CCC(CNS(=O)(=O)c3cccc(C(F)(F)F)c3)C2)cc1` (stereo not drawn), the “hERG current change (%, negative = inhibition) at 1uM” value came to 4.38%.

In the case of `COc1cccc(C2=NOC(C(=O)Nc3ccc4c(c3)OCO4)C2)c1` (stereo not drawn), the “hERG current change (%, negative = inhibition) at 1uM” value is listed as 12.7%.

For the molecule `Nc1c(C(=O)NCCN2CCOCC2)c2nc3ccccc3nc2n1-c1ccccc1`, the “hERG current change (%, negative = inhibition) at 1uM” value is reported as -3.09%.

For the molecule `CN1CCCN(C(=O)/C=C/c2ccc(F)cc2)CC1`, the “hERG current change (%, negative = inhibition) at 1uM” value is reported as -5.11%.

For the molecule `CCOc1ccc(C(=O)CCC(=O)N(CC)CC(=O)NCc2ccc(Cl)cc2)cc1`, the “hERG current change (%, negative = inhibition) at 1uM” value was -8.36%.

On to `COc1ccc(/C=C(/NC(=O)c2ccccc2)C(=O)N2CCCCC2)cc1`, for which the “hERG current change (%, negative = inhibition) at 1uM” value is on record as 6.93%.

Consider `CC(C)CCN1CCN(Cc2cccn2-c2ccccn2)CC1CCO` (stereo not drawn), for which the “hERG current change (%, negative = inhibition) at 1uM” value is reported as -36.6%.

For the molecule `Fc1cccc(NC(=S)NNc2ccccc2)c1`, the “hERG current change (%, negative = inhibition) at 1uM” value came out at 10.7%.

Regarding `COc1cccc(OCC(O)CN2CCC(C)CC2)c1.Cl` (stereo not drawn), the “hERG current change (%, negative = inhibition) at 1uM” value was determined as 3.42%.

Consider `CCOP(=O)(OCC)/C(C#N)=C/c1ccc([N+](=O)[O-])cc1`, for which the “hERG current change (%, negative = inhibition) at 1uM” value is -4.07%.

Turning to `O=C(CN1CCC(C(=O)c2ccc(F)cc2)CC1)NCc1ccccc1F`, the “hERG current change (%, negative = inhibition) at 1uM” value amounted to 2.84%.

On to `Cc1ccc(NC(=O)N2CCCCCC2)cc1`, for which the “hERG current change (%, negative = inhibition) at 1uM” value amounted to 0.321%.

Turning to `C=CCn1cc(CN2CCC(C(=O)Nc3cccc(-c4cccc(Cl)c4)c3)CC2)c(C)n1`, the “hERG current change (%, negative = inhibition) at 1uM” value is listed as -30%.

In the case of `Cc1ccc(Nc2nc(NCCCN3CCOCC3)nc(N)c2[N+](=O)[O-])cc1`, the “hERG current change (%, negative = inhibition) at 1uM” value was -56.2%.

For the molecule `O=C(COc1ccc2ccccc2c1)N1CCN(C(=O)c2ccc([N+](=O)[O-])cc2)CC1`, the “hERG current change (%, negative = inhibition) at 1uM” value is -69.3%.

Turning to `COc1cc(Nc2c3c(nc4ccccc24)CCC3)cc(OC)c1OC`, the “hERG current change (%, negative = inhibition) at 1uM” value came out at -19.4%.

`Cc1cccn2c(=O)c3cc(C(=O)NCc4cccnc4)c(=N)n(C(C)C)c3nc12`: the “hERG current change (%, negative = inhibition) at 1uM” value was -67.3%.

Regarding `Cc1cc(C(=O)N2CCN(c3ccc([N+](=O)[O-])cc3)CC2)c(C)o1`, the “hERG current change (%, negative = inhibition) at 1uM” value is given as -35.1%.

Regarding `COc1ccc(C(=O)C2CCCN(C3Cc4ccccc4C3)C2)cc1OC` (stereo not drawn), the “hERG current change (%, negative = inhibition) at 1uM” value is reported as -33.2%.

For the molecule `COC(=O)C1CCN(Cc2cc(=O)oc3cc(OC)ccc23)CC1`, the “hERG current change (%, negative = inhibition) at 1uM” value was determined as -1.21%.

For the molecule `COc1ccc(OCCCCN2CCC(C)CC2)cc1.O=C(O)C(=O)O`, the “hERG current change (%, negative = inhibition) at 1uM” value came to 0.418%.

Regarding `O=[N+]([O-])c1ccc(C[n+]2cccc3c4ccccc4ccc32)cc1.[Br-]`, the “hERG current change (%, negative = inhibition) at 1uM” value turned out to be -18%.

Turning to `O=C(CSc1nnc(-c2ccccc2Br)o1)Nc1cccc2ccccc12`, the “hERG current change (%, negative = inhibition) at 1uM” value is listed as 3.82%.

In the case of `CN1CCN(c2ccccc2NC(=O)c2ccc([N+](=O)[O-])o2)CC1`, the “hERG current change (%, negative = inhibition) at 1uM” value was -62.4%.

As for `O=C(CNC(=O)/C(=C/c1ccccc1)NC(=O)c1ccc(Br)cc1)OCc1ccccc1`, the “hERG current change (%, negative = inhibition) at 1uM” value was 2.24%.

As to `C=CCn1c(COc2ccc(Cl)cc2)nnc1SCC(=O)c1c(N)n(C)c(=O)n(C)c1=O`, the “hERG current change (%, negative = inhibition) at 1uM” value was 10.5%.

For the origin of these results see article PMC4336329 (PLoS ONE, 2015).
